Some test systems named below: NCI-H23 lung; NCI-H226 lung; NCI-H322M lung; HOP-62 NSCLC; NCI-H460 lung; 786-0 renal; MDA-MB-231 breast; SF-268 CNS; SF-539 CNS; M14 melanoma; U251 CNS; PC-3 prostate; UACC-62 melanoma; SK-MEL-28 melanoma; UO-31 renal; OVCAR-3 ovarian; SW-620 colon; MCF7 breast; HCT-116 colon; KM12 colon.
Common to all, as to test: NCI-60 one-dose screen, 48 h (100 = growth as untreated, 0 = no growth, -100 = all killed)
What all share (conditions): 10 µM unless noted

Compounds without any hit were thinned out: in the full panel of roughly 83,000, 20% have a hit.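 Note: values are percent growth. 100 is the growth of untreated cells, values between 100 and 0 indicate rising inhibition; between -100 and 0 indicates cell death.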 A number with no mark means an inactive call. Activity calls are given as the source filed them. Rule for the calls: active = growth percent below 10; inactive = the rest.

The values below come from PubChem BioAssay (NCI).

Turning to `O=[N+]([O-])c1cccc([As]=[As]c2cccc([N+](=O)[O-])c2)c1` (stereo not given), the growth in the test with NCI-H23 lung is -36.4% (active); in the test with NCI-H226 lung, -60.7% (active); with NCI-H322M lung, -97.4% (active); with HOP-62 NSCLC it was -95.1% (active); in the test on NCI-H460 lung it was -65.7% (active); with 786-0 renal it was -93% (active). Also, the growth in the test on MDA-MB-231 breast was -91.8% (active); in the test on SF-268 CNS it was -92.1% (active); in the test with SF-539 CNS, -99.7% (active); in the test on M14 melanoma, -94.4% (active); in the test with U251 CNS, -96.1% (active); in the test on PC-3 prostate, -84.8% (active). Besides, the growth was -97.6% (active) in the test on UACC-62 melanoma; -98.4% (active) in the test on SK-MEL-28 melanoma; -98.7% (active) in the test on UO-31 renal; -96.1% (active) in the test on OVCAR-3 ovarian; -68.8% (active) in the test with SW-620 colon; -53.6% (active) in the test with MCF7 breast. Further, the growth in the test with HCT-116 colon is -89.3% (active); with KM12 colon it was -92.7% (active).

`O=C(O)c1cccc(CCl)c1`: the growth with NCI-H23 lung is 108%; in the test with NCI-H226 lung, 104%; with NCI-H322M lung, 107%; in the test on HOP-62 NSCLC, 108%; in the test on NCI-H460 lung, 103%; with 786-0 renal, 101%. Moreover, the growth is 113% in the test with MDA-MB-231 breast; 102% in the test on SF-268 CNS; 94.3% with SF-539 CNS; 95.8% in the test with M14 melanoma; 96.7% in the test on U251 CNS; 102% in the test with PC-3 prostate. The growth is 108% in the test with UACC-62 melanoma; 110% in the test with SK-MEL-28 melanoma; 90.3% in the test with UO-31 renal; 109% with OVCAR-3 ovarian; 110% in the test with SW-620 colon; 98.4% in the test with MCF7 breast. Besides, the growth with HCT-116 colon was 96.7%; in the test on KM12 colon it was 96.3%.

For `S=P(N1CCCCCC1)(N1CC1)N1CC1`, the growth was 102% in the test on NCI-H23 lung; 106% in the test with NCI-H226 lung; 121% with NCI-H322M lung; 94.8% with HOP-62 NSCLC; 107% in the test with NCI-H460 lung; 103% in the test with 786-0 renal. Also, the growth with MDA-MB-231 breast is 96.4%; in the test on SF-268 CNS it was 96.8%; in the test on SF-539 CNS, 102%; in the test on M14 melanoma, 103%; with U251 CNS, 106%; with PC-3 prostate, 93.7%. The growth in the test with UACC-62 melanoma is 98.3%; in the test on SK-MEL-28 melanoma, 116%; in the test with UO-31 renal, 104%; with OVCAR-3 ovarian, 112%; in the test with SW-620 colon it was 108%; with MCF7 breast, 94%. The results for the growth in the test on HCT-116 colon and in the test on KM12 colon were 99.8% and 105%, respectively.

With `COC1=CC(=O)OC(CCc2ccc3c(c2)OCO3)C1` (stereo not given), the growth was 121% in the test with NCI-H23 lung; 105% in the test with NCI-H226 lung; 132% in the test with NCI-H322M lung; 106% with HOP-62 NSCLC; 103% in the test on NCI-H460 lung; 112% in the test on 786-0 renal. Further, the growth in the test with MDA-MB-231 breast was 114%; with SF-268 CNS, 101%; in the test with SF-539 CNS, 103%; with M14 melanoma, 104%; in the test with U251 CNS, 89%; in the test with PC-3 prostate it was 106%. The growth in the test with UACC-62 melanoma is 107%; in the test with SK-MEL-28 melanoma, 117%; with UO-31 renal it was 101%; with OVCAR-3 ovarian, 122%; in the test with SW-620 colon, 102%; with MCF7 breast, 86.9%. In addition, the growth was 106% with HCT-116 colon and 109% with KM12 colon.

`CC(CC(C#N)(c1ccccc1)c1ccccc1)N1CCOCC1` (stereo not given): the growth was 106% in the test with NCI-H23 lung; 112% with NCI-H226 lung; 107% with NCI-H322M lung; 97.6% in the test on HOP-62 NSCLC; 112% in the test with NCI-H460 lung; 112% in the test with 786-0 renal. The growth is 94.4% in the test on MDA-MB-231 breast; 101% in the test on SF-268 CNS; 101% with SF-539 CNS; 114% with M14 melanoma; 99.2% in the test on U251 CNS; 90.4% in the test with PC-3 prostate. Further, the growth in the test with UACC-62 melanoma is 80.4%; with SK-MEL-28 melanoma, 123%; with UO-31 renal it was 74.6%; in the test on OVCAR-3 ovarian, 105%; in the test with SW-620 colon, 106%; in the test on MCF7 breast, 122%. Besides, the growth in the test with HCT-116 colon was 106%; with KM12 colon, 104%.

As for `CN(C)P1(N(C)C)=NP(N(C)C)(N(C)C)=NP(N(C)C)(N(C)C)=N1`, the growth is 106% with NCI-H23 lung; 99.5% in the test with NCI-H226 lung; 98.8% in the test on NCI-H322M lung; 99% in the test with HOP-62 NSCLC; 107% in the test with NCI-H460 lung; 101% with 786-0 renal. The growth in the test with MDA-MB-231 breast is 107%; with SF-268 CNS it was 105%; in the test on SF-539 CNS it was 104%; in the test with M14 melanoma it was 101%; in the test with U251 CNS, 97.9%; with PC-3 prostate, 90%. Besides, the growth with UACC-62 melanoma was 103%; with SK-MEL-28 melanoma it was 107%; in the test on UO-31 renal it was 83.1%; in the test on OVCAR-3 ovarian, 106%; in the test with SW-620 colon, 103%; with MCF7 breast, 95.4%. Also, the growth was 102% in the test with HCT-116 colon and 104% in the test with KM12 colon.

`O=[As]c1ccc(C(=O)c2ccc(Oc3ccccc3)cc2)cc1` (stereo not given): the growth was -77.5% (active) in the test on NCI-H23 lung; -85.5% (active) with NCI-H226 lung; -79.1% (active) with NCI-H322M lung; -98.3% (active) in the test on HOP-62 NSCLC; -31.9% (active) in the test on NCI-H460 lung; -99.6% (active) in the test with 786-0 renal. Further, the growth is -98.4% (active) in the test on MDA-MB-231 breast; -89.2% (active) with SF-268 CNS; -98.4% (active) in the test with SF-539 CNS; -94.1% (active) in the test with M14 melanoma; -100% (active) with U251 CNS; -61.4% (active) with PC-3 prostate. The growth in the test on UACC-62 melanoma is -98.1% (active); in the test with SK-MEL-28 melanoma, -96.3% (active); with UO-31 renal it was -84.6% (active); in the test with OVCAR-3 ovarian it was -93.9% (active); with SW-620 colon it was -82.6% (active); in the test with MCF7 breast, -48.6% (active). The growth is -99.2% (active) in the test on HCT-116 colon and -87.2% (active) in the test on KM12 colon.

Regarding `C/C(=C\c1cc(C(F)(F)F)n(-c2ccc(N)cc2)n1)[C@@H]1C[C@@H]2O[C@]2(C)CCC[C@H](C)[C@H](O)[C@@H](C)C(=O)C(C)(C)[C@@H](O)CC(=O)O1`, the growth is 24.4% in the test on NCI-H23 lung; 38.9% with NCI-H226 lung; 22.2% with NCI-H322M lung; 19.2% in the test with HOP-62 NSCLC; 3.04% (active) in the test with NCI-H460 lung; 8.49% (active) in the test with 786-0 renal. Further, the growth is 0.97% (active) in the test on MDA-MB-231 breast; 6.48% (active) with SF-268 CNS; -18.5% (active) in the test with SF-539 CNS; -14.3% (active) with M14 melanoma; 3.19% (active) in the test on U251 CNS; 9.42% (active) in the test with PC-3 prostate. Besides, the growth in the test with UACC-62 melanoma is 26.8%; in the test with SK-MEL-28 melanoma, 39.1%; with UO-31 renal it was 26.6%; in the test on OVCAR-3 ovarian, -0.038% (active); with SW-620 colon it was 26.5%; in the test on MCF7 breast, 7.93% (active). The growth was 5.82% (active) with HCT-116 colon and 5.68% (active) in the test with KM12 colon.
